# Data from PubChem BioAssay (Tox21).
# “And” between values parts separate entries of the source, which are not always exact repeats. Equal entries are not always repeated. Inconclusive results are not listed. A call without a number means that no potency is given here. The source made the active and inactive calls. Unless noted, the call rests on the fitted dose curve; in most records, active means well fitted curve in the direction sought with a large enough effect in the repeat runs; inconclusive means weak or mixed curves; inactive means no such curve, though single readings can be large; an effect the other way counts as inactive or inconclusive.
# What was measured:
# [1] = qHTS assay to test for compound auto fluorescence at 535 nm (green) in HEK293 cells (AID 720680)
# [2] = qHTS assay to test for compound auto fluorescence at 460 nm (blue) in HEK293 cell free culture (AID 720681); further: potency means the concentration at half of the fitted maximal effect
# In short: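 Test compounds were pinned into cell-free culture medium (DMEM with 10% FBS) and fluorescence was read directly at Ex/Em 405/460 nm. Signals were expressed as fluorescence equivalents of triamterene, with DMSO vehicle as control.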
# [3] = qHTS assay to test for compound auto fluorescence at 535 nm (green) in HEK293 cell free culture (AID 720682)
# In short: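 Green-channel intensity (Ex/Em 485/535 nm) was recorded from compound-treated wells containing only DMEM with 10% FBS. Fluorescein provided the equivalency standard.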
# [4] = qHTS assay to test for compound auto fluorescence at 590 nm (red) in HEK293 cell free culture (AID 720683)
# In short: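 Tox21 10K library compounds were pinned into cell-free DMEM with 10% FBS and fluorescence was read at excitation 540 nm. Activity is expressed as Rose Bengal sodium equivalency.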
# [5] = qHTS assay to test for compound auto fluorescence at 590 nm (red) in HepG2 cell free culture (AID 720684)
# In short: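 Readout: intrinsic compound fluorescence at 590 nm emission after 540 nm excitation, scaled to Rose Bengal sodium. Matrix was cell-free MEM with 10% FBS; DMSO vehicle wells served as control.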
# [6] = qHTS assay to test for compound auto fluorescence at 460 nm (blue) in HepG2 cell free culture (AID 720685); further: potency means the concentration at half of the fitted maximal effect
# In short: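 Cell-free plates of MEM plus 10% FBS received 23 nL compound or DMSO vehicle; blue-channel (405/460 nm) intensity scored against triamterene as reference fluorophore.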
# [7] = qHTS assay to test for compound auto fluorescence at 535 nm (green) in HepG2 cell free culture (AID 720686)
# [8] = qHTS assay to test for compound auto fluorescence at 460 nm (blue) in HepG2 cells (AID 720687)
# In short: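 Cells (2,000/well in MEM with 10% FBS) attached overnight at 37 C, then were exposed to compound or DMSO for 1 hr at 37 C, 5% CO2. Fluorescence read at Ex/Em 405/460 nm, expressed as triamterene-equivalent signal.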
# [9] = qHTS assay to identify small molecule antagonists of the glucocorticoid receptor (GR) signaling pathway - cell viability counter screen (AID 720693); further: nearly all actives have a fitted effect of over 55% in size; further: potency means the concentration at half of the fitted maximal effect
# [10] = qHTS assay for identifying genotoxic compounds that show differential cytotoxicity against isogenic chicken DT40 cell lines with known DNA damage response pathways - wild type cell line (AID 743012); further: potency means the concentration at half of the fitted maximal effect; nearly all actives have a fitted effect of over 60% in size
# In short: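 300 wt DT40 cells/well; cpd (DMSO) pintool-transferred after ~0.5 h at 37 C/5% CO2; 40 h incubation; CellTiter-Glo added, 30 min RT; luminescence read.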
# [11] = qHTS assay for identifying genotoxic compounds that show differential cytotoxicity against isogenic chicken DT40 cell lines with known DNA damage response pathways - Rad54/Ku70 mutant cell line (AID 743015); further: potency means the concentration at half of the fitted maximal effect; nearly all actives have a fitted effect of over 60% in size
# [12] = qHTS assay to identify small molecule antagonists of the androgen receptor (AR) signaling pathway - cell viability counter screen (AID 743033; further: nearly all actives have a fitted effect of over 45% in size; further: potency means the concentration at half of the fitted maximal effect)
# [13] = qHTS assay to identify small molecule antagonists of the androgen receptor (AR) signaling pathway using the MDA cell line - cell viability counter screen (AID 743041; further: nearly all actives have a fitted effect of over 45% in size; further: potency means the concentration at half of the fitted maximal effect)
# In short: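 qHTS viability read-out; MDA-kb2 AR-luc; R1881-stimulated; 16 h exposure at 37C, 0% CO2; CellTiter-Fluor, 30 min; fluorescence intensity.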
# [14] = qHTS assay for identifying genotoxic compounds that show differential cytotoxicity against isogenic chicken DT40 cell lines with known DNA damage response pathways - Rev3 mutant cell line (AID 743014); further: potency means the concentration at half of the fitted maximal effect; nearly all actives have a fitted effect of over 55% in size
# [15] = target: Androgen receptor (Homo sapiens) (UniProt P10275); assay: qHTS assay to identify small molecule agonists of the androgen receptor (AR) signaling pathway using the MDA cell line (AID 743040; further: nearly all actives have a fitted effect of over 20% in size)
# Androgen receptor (Homo sapiens), sequence (P10275 whole entry, looked up): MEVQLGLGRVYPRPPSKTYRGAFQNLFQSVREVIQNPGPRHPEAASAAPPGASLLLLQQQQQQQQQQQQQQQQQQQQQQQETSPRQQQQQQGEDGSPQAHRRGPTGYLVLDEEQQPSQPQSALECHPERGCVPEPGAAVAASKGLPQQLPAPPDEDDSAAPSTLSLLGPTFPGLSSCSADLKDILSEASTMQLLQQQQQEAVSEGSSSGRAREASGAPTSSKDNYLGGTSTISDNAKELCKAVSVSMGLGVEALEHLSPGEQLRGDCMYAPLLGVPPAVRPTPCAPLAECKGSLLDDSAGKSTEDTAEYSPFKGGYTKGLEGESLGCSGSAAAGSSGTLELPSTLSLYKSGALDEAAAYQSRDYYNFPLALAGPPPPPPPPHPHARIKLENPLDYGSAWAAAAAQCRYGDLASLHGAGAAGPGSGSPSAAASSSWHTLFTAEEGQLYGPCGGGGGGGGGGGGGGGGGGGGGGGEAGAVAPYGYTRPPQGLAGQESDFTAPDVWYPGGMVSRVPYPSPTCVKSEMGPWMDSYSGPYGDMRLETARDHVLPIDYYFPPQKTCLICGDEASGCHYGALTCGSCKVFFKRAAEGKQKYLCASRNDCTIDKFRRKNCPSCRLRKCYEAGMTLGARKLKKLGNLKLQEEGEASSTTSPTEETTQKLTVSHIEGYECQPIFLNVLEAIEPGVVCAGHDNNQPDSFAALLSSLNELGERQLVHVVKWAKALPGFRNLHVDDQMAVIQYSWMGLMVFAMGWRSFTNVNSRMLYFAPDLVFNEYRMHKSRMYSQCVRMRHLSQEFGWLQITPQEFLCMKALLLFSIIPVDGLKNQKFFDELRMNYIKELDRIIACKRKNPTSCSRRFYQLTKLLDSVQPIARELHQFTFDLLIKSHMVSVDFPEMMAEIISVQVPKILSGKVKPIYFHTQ
# In short: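 Agonist activity is measured as luciferase luminescence in human MDA-kb2 cells whose MMTV reporter responds to both AR and GR. Compounds in DMSO incubate 16 h at 37C, 0% CO2, and ONE-Glo is read after 30 min.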
# [16] = target: Androgen receptor (Homo sapiens) (UniProt P10275); assay: qHTS assay to identify small molecule agonists of the androgen receptor (AR) signaling pathway (AID 743036; active means well fitted activation curve with a large enough effect in the signal ratio in the repeat runs, with a control signal flat, not every such curve was filed as active; the % refers to the signal ratio)
# In short: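 Cell-based FRET reporter assay: HEK293 line with a UAS-beta-lactamase construct, compounds added in DMSO, 16 h exposure at 37C, then 2 h substrate step at room temperature and fluorescence intensity read.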
# [17] = target: Glucocorticoid receptor (Homo sapiens) (UniProt P04150); assay: qHTS assay to identify small molecule antagonists of the glucocorticoid receptor (GR) signaling pathway (AID 720692; active means well fitted inhibition curve with a large enough effect in the signal ratio in the repeat runs, not every such curve was filed as active; the % refers to the signal ratio; further: potency means the concentration at half of the fitted maximal effect)
# Glucocorticoid receptor (Homo sapiens), sequence (P04150 whole entry, looked up): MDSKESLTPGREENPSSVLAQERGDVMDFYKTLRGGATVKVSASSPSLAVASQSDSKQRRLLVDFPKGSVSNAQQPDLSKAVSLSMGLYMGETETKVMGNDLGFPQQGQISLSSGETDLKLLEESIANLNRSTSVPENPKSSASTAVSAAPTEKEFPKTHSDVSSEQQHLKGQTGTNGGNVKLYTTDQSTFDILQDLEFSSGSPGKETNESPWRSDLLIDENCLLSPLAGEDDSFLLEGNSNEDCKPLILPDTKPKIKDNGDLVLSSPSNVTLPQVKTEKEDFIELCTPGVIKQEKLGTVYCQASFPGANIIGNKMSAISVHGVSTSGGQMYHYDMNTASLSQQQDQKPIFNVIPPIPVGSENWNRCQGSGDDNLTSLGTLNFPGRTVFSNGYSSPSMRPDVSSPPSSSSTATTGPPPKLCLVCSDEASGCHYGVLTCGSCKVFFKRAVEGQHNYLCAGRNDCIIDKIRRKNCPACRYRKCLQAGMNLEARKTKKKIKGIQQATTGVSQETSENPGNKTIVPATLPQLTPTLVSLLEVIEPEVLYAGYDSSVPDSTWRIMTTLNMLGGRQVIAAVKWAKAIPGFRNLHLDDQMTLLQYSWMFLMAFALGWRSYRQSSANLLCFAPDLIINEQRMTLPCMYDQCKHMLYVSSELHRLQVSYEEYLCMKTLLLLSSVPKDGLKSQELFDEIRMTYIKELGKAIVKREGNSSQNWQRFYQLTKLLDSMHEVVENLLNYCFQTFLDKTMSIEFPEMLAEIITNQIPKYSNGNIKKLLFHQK
# In short: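 GRE-bla HeLa line, dex-stimulated (5 nM final). Compound exposure 18 h, 37 C. Beta-lactamase FRET read after 2 h RT substrate.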
# [18] = target: Glucocorticoid receptor (Homo sapiens) (UniProt P04150); assay: qHTS assay to identify small molecule agonists of the glucocorticoid receptor (GR) signaling pathway (AID 720691; active means well fitted activation curve with a large enough effect in the signal ratio in the repeat runs, not every such curve was filed as active; the % refers to the signal ratio; further: potency means the concentration at half of the fitted maximal effect); settings: GR-bla HeLa, beta-lactamase reporter ratio, 18 h; activation: at 62.4 µM (top of the series)
# In short: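 A HeLa cervical cancer line expressing GR and a glucocorticoid response element-driven beta-lactamase gene is treated with compounds for 18 h; LiveBLAzer B/G FRET substrate is then applied and fluorescence read.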
# [19] = target: Androgen receptor (Homo sapiens) (UniProt P10275); assay: qHTS assay to identify small molecule antagonists of the androgen receptor (AR) signaling pathway using the MDA cell line (AID 743042; further: potency means the concentration at half of the fitted maximal effect; nearly all actives have a fitted effect of over 55% in size)
# In short: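 MDA-kb2 cells (human breast carcinoma, stably carrying an MMTV-luciferase reporter responsive to AR and GR) were plated at 3,000 cells/well and preincubated 5 hr at 37C, then given compound plus R1881 agonist for 16 h. ONE-Glo luminescence was read.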
# [20] = target: Androgen receptor (Homo sapiens) (UniProt P10275); assay: qHTS assay to identify small molecule antagonists of the androgen receptor (AR) signaling pathway (AID 743035; active means well fitted inhibition curve with a large enough effect in the signal ratio in the repeat runs, not every such curve was filed as active; the % refers to the signal ratio; further: potency means the concentration at half of the fitted maximal effect)
# In short: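 In this cell-based reporter screen, compounds were tested in concentration series against R1881-activated HEK293 cells expressing beta-lactamase under UAS control; after 16 h at 37C, FRET substrate was added and fluorescence read 2 h later.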
# Tags describe the fitted curve by direction and shape or compound fluorescence and quenching.
SMILES,outcome [1],Potency [2],outcome [3],Potency [4],Potency [5],Potency [6],Potency [7],Potency [8],Potency [9],Potency [10],Potency [11],Potency [12],Potency [13],Potency [14],Potency [15],Potency [16],Potency [17],Potency [18],Potency [19],Potency [20]
CCCCCCCC/C=C\CCCCCCCCOCCO,inactive,inactive,inactive,inactive,inactive,inactive,inactive,inactive,31.9 µM (active),5.62 µM (active),8.91 µM (active),22.6 µM (active),14.1 µM (active),,,,,,,
CCCCCCCCn1sc(Cl)c(Cl)c1=O,inactive,inactive,inactive,inactive,inactive,inactive,inactive,inactive,,0.433 µM (active),0.686 µM (active),6.16 µM (active),inactive,,,,,,,
CCN(CC)CCNC(=O)c1c(C)[nH]c(/C=C2\C(=O)Nc3ccc(F)cc32)c1C,inactive,inactive,inactive,inactive,inactive,inactive,inactive,inactive,,5.96 µM (active),7.5 µM (active),inactive,inactive,9.44 µM (active),,,,,,
CCCCCCCCCCCCc1ccc(O)cc1,inactive,inactive,inactive,inactive,inactive,inactive,inactive,inactive,21.9 µM (active),10.9 µM (active),12.2 µM (active),34.7 µM (active),54.5 µM (active),,,,,,,
O=S1(=O)CC(Cl)(Cl)C(Cl)(Cl)C1,inactive,inactive,inactive,inactive,inactive,inactive,inactive,inactive,9.77 µM (active),0.122 µM (active),0.154 µM (active),4.36 µM (active),13.7 µM (active),,inactive,,,,,
O=C1C=CC(=O)N1c1ccc(Cc2ccc(N3C(=O)C=CC3=O)cc2)cc1,inactive,inactive,inactive,inactive,inactive,inactive,inactive,inactive,,0.969 µM (active),1.54 µM (active),17.4 µM (active),54.5 µM (active),1.22 µM (active),,,,,,
O=C(Nc1cccc([N+](=O)[O-])c1)c1cc2ccccc2cc1O,inactive,inactive,inactive,inactive,inactive,inactive,inactive,inactive,,2.17 µM (active),2.17 µM (active),1.38 µM (active),10.9 µM (active),2.17 µM (active),inactive,inactive,,,,
Clc1ccccc1C(c1ccccc1)(c1ccccc1)n1ccnc1,inactive,inactive,inactive,inactive,inactive,inactive,,inactive,inactive,5.07 µM (active) and 5.45 µM (active),8.04 µM (active) and 3.44 µM (active),54.9 µM (active),inactive,,,,7.23 µM (active),,,
COc1ccc(CN2CCN(C(c3ccc(F)cc3)c3ccc(F)cc3)CC2)c(OC)c1OC,inactive,inactive,inactive,inactive,inactive,inactive,,inactive,inactive,3.76 µM (active),6.68 µM (active),23.9 µM (active),,5.96 µM (active),,,,4.77 µM (active),,
Oc1cc2ccccc2c2ccccc12,inactive,inactive,inactive,inactive,inactive,inactive,,inactive,17.4 µM (active),1.22 µM (active),1.09 µM (active),9.77 µM (active),27.3 µM (active),1.72 µM (active),inactive,,19.5 µM (active),,13.7 µM (active),
Fc1ccc([C@@H]2CCNC[C@H]2COc2ccc3c(c2)OCO3)cc1,inactive,inactive,inactive,inactive,inactive,inactive,,inactive,inactive,3.76 µM (active),7.5 µM (active),8.49 µM (active),18.8 µM (active),7.5 µM (active),inactive,,,inactive,,13.4 µM (active)
CCCCCCCCOC(=O)c1ccc(O)cc1,inactive,inactive,inactive,inactive,inactive,inactive,,inactive,inactive,,60.9 µM (active),inactive,inactive,60.9 µM (active),,,,,,
CC[C@@]1(O)C(=O)OCc2c1cc1n(c2=O)Cc2cc3c(CN(C)C)c(O)ccc3nc2-1,inactive,14.1 µM (active),inactive,inactive,inactive,14.1 µM [fluorescent] (active),inactive,,inactive,1.33 µM (active),0.841 µM (active),,,1.19 µM (active),,,,inactive,,
[Cl][Bi]([Cl])([c]1ccccc1)([c]1ccccc1)[c]1ccccc1,inactive,inactive,inactive,inactive,inactive,inactive,,inactive,48.7 µM (active),1.36 µM (active),2.42 µM (active),12.2 µM (active),27.1 µM (active),,inactive,,,,,
O=Cc1cc(O)ccc1Br,inactive,inactive,inactive,inactive,inactive,inactive,,inactive,inactive,,,inactive,inactive,,,,,inactive,,
